HT1080NT lethal – kills 2HG-producing HT-1080-NT fibrosarcoma cells; Potency, µM (doses to about 46.1 µM), without a hit: top-dose activity, negative = less viability, hits mostly cytotoxic; hit rate 1.6% among 360,000; HT-1080-NT fibrosarcoma viability, CellTiter-Glo ATP luminescence, 48 h;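 further: NT is the 2HG producing partner of a matched IDH1 knockdown line; 0% = DMSO-treated cells and -100% = media-only wells without cells; nearly all actives have a fitted effect of over 55% in size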
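Viability of the 2HG-overproducing fibrosarcoma line after 48 hours of compound exposure at 37 degrees C was determined by luminescence with CellTiter-Glo, and concentration-effect curves were then fitted and categorized.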
HT1080 IDH1KD tx – HT-1080 IDH1 knockdown cell toxicity (counter line); HT-1080 IDH1 knockdown viability, ATP luminescence, 48 h; Potency, µM (highest dose often 46.1 µM), for inactives: at the top dose activity, negative = toxicity, most hits filed as cytotoxic; hit rate 2% among 360,000; AID 686971;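 further: 0% = DMSO wells and -100% = cell-free medium wells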
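CellTiter-Glo luminescence after 48 h compound exposure at 37 degrees C of IDH1-knockdown HT-1080 cells in 5% FBS RPMI. %Activity scaled between DMSO wells and cell-free media wells, with curves fitted and assigned curve classes.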
MCF10A rereplic – DNA re-replication induction in MCF 10a cells; MCF 10A DNA re-replication, Hoechst nuclear intensity, 48 h; Potency, µM (titrated, usually from 46.1 µM), for the others: at the top dose activity, positive = re-replication, actives largely listed as activators; hit rate 2.9% among 350,000; AID 624296; further: % of control where 0% means no effect; nearly all actives have a fitted effect of over 50% in size
KB-3-1 cytotox – kills parental KB-3-1 adenocarcinoma cells. KB-3-1 viability, CellTiter-Glo ATP luminescence, 72 h. Potency, µM (series often up to 46.1 µM), most hits filed as cytotoxic. hit rate 1.4% among 400,000. AID 1347075; further: on the % scale 0 is the no-effect control and ±100 the full control effect; nearly all actives have a fitted effect of over 60% in size
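Viability of parental KB-3-1 cells, measured by CellTiter-Glo luminescence, followed a 72 h incubation at 37 °C with pinned compounds in phenol-red-free DMEM containing 10% FBS.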
KB-V1 cytotox – KB-V1 MDR subline cytotoxicity; KB-V1 MDR cells viability, CellTiter-Glo, 72 h; Potency, µM (highest dose often 46.1 µM), most hits filed as cytotoxic; hit rate 3.4% among 400,000; AID 1347076; further: on the % scale 0 is the no-effect control and ±100 the full control effect; nearly all actives have a fitted effect of over 60% in size
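Following 72 h at 37 degrees C with compound, KB-V1 cell viability was read by CellTiter-Glo luminescence, medium being phenol-red-free DMEM plus 10% FBS; concentration-response parameters came from normalized, curve-fitted qHTS data.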
SW480 rereplic – inducers of DNA re-replication in SW480 colon cancer cells; AID 624297; hit rate 1.8% among 340,000; Potency, µM (series often up to 46.1 µM), without a hit: at the highest dose re-replication activation, most hits filed as activators; SW480 DNA re-replication, Hoechst DNA content imaging, 48 h; further: % of control where 0% means no effect; nearly all actives have a fitted effect of over 55% in size
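250 cells/well; 23 nL cpd via pin tool; 48 hr, 37 C, 5% CO2; Hoechst 40 min; imager read of total nuclear intensity, ex 405/em 500-530 nm.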
Starred values were filed as active, the others as inactive; i = inactive; u = inconclusive; x = no result shown. Shown are actives, neighbours in structure and some others; about 7.9% of the full set was active somewhere. The call rests on the fitted dose curve; in most records, active means well fitted curve in the direction sought with a large enough effect; inconclusive means small, poorly fitted or top-dose-only effect, or another doubt; inactive means no such curve, though single readings can be large; an effect the other way counts as inactive or inconclusive. Potency means the concentration at half of the fitted maximal effect.

SMILES	HT1080NT lethal	HT1080 IDH1KD tx	MCF10A rereplic	KB-3-1 cytotox	KB-V1 cytotox	SW480 rereplic
CCCC(=O)Nc1ccc(C(=O)N/N=C/c2ccc([N+](=O)[O-])o2)cc1	12µM*	13µM*	3.3µM*	u	i	16µM*
COc1cc(OC)c(NC2(c3ccccc3)C(=O)c3ccccc3C2=O)cc1Cl	x	x	x	i	u	x
COc1ccc(-n2c(=O)c3sc4ccccc4c3n(CC(=O)NC3CCCCC3)c2=O)cc1	x	x	x	i	i	x
CCCn1c(=O)c2c(nc3n2CCCN3Cc2ccccc2)n(C)c1=O	-7%	-18%	10%	i	i	-11%
CCn1c2ccccc2c2cc(NC(=O)c3ccc(Br)o3)ccc21	-12%	-9%	u	i	i	0%
COc1ccc(CC(=O)Nc2c3c(nn2-c2cccc(Cl)c2)CS(=O)(=O)C3)cc1	-1%	u	23%	i	16µM*	-4%
Fc1ccc(N=C2NN=C(c3cc(F)ccc3F)CS2)cc1	u	u	u	u	i	u
O=C1N/C(=C/c2ccc(Br)cc2)C(O)=C1C=NCc1ccccc1	u	u	u	4.6µM*	u	u
C=C(C(=O)c1ccccc1)C(C)C(=C)C(=O)c1ccccc1	8.2µM*	5.8µM*	2.9µM*	u	3.3µM*	7.3µM*
Cc1nc(SCc2ccc(OCCC(C)C)cc2)n[nH]1	-3%	-5%	13%	i	i	23µM*
CCCCCNC(=O)C(C#N)c1nc2ccccc2nc1N1CCCC1 (stereo not given)	2%	-4%	10µM*	i	i	u
CCOC(=O)C1CC(c2ccccc2)=NN1c1ccccc1 (stereo not given)	-1%	2%	x	i	i	x
CCCCNC(=O)CN1C(=O)c2cccnc2Sc2ccccc21	x	x	x	i	i	x
NS(=O)(=O)c1ccc(NC(=O)c2cc(Cl)ccc2Cl)cc1	-6%	-6%	19%	i	i	1%
O=C(Nc1cccc(NC(=O)c2ccco2)c1)c1ccccc1	-7%	1%	3%	i	i	-8%
CSc1cccc(NC(=O)C2CCCN(S(C)(=O)=O)C2)c1 (stereo not given)	-6%	0%	x	i	i	x
CCOC(=O)CNC(c1ccccc1)c1cc(Br)ccc1NC(=O)CCN1CCOCC1 (stereo not given)	-29%	-4%	10µM*	i	u	107%
Cc1ccc(-c2cc(-c3ccc4c(c3)OCO4)c(C#N)c(N)n2)o1	u	-25%	21µM*	i	i	21µM*
CCOc1ccccc1N1CCN(C(=O)CSc2ccc3c(c2)OCCO3)CC1	-1%	12%	22%	i	12µM*	-9%
CSc1ccccc1C(=O)OCC(=O)Nc1c(C)n(C)n(-c2ccccc2)c1=O	13%	3%	x	i	i	x
O=C(Nc1cnn(Cc2ccc(F)cc2)c1)c1noc2c1CCCC2	u	u	4.6µM*	u	i	26%
O=c1c2ccccc2nc(/C=C/c2cccc3ccccc23)n1-c1ccc(F)cc1F	x	x	x	i	i	x
CN(CCCn1ccc(N)nc1=O)Cc1ccco1	-3%	0%	x	u	i	x
Cc1cccc(Cn2c(=O)n(CCc3ccccc3)c(=O)c3sc4ccccc4c32)c1	x	x	x	i	i	x
Cc1ccccc1Cn1nnc(C(=O)Nc2cccc(C)c2C)c1N	-10%	-3%	15µM*	u	13µM*	3%
SMILES	HT1080NT lethal	HT1080 IDH1KD tx	MCF10A rereplic	KB-3-1 cytotox	KB-V1 cytotox	SW480 rereplic
Cc1[nH]c2ccccc2c1CC#N	-5%	22%	0%	i	i	-4%
CCOCCCNC(=S)N1CCCN(c2nc3c(C)c(C)ccc3cc2C#N)CC1	-16%	-12%	2%	i	i	u
Cc1c(C(=O)NN)nn(-c2ccc(F)cc2)c(=O)c1C#N	-14%	-16%	-1%	i	i	-6%
CCc1ccc(C(=O)NC2=NC(c3cc(OC)ccc3OC)CC(=O)N2)cc1 (stereo not given)	x	x	x	i	i	x
CCOC(=O)CSC1=C(C#N)C(c2ccc3c(c2)OCO3)CC(=O)N1 (stereo not given)	16µM*	9.2µM*	u	7.3µM*	u	u
O=C1Cc2cc(S(=O)(=O)N3CCN(c4ccc(C(F)(F)F)cc4)CC3)ccc2N1	x	x	x	i	i	x
CC1=C(C(=O)OCc2ccc3nsnc3c2)N2C(=O)[C@@H](NC(=O)OCc3ccc4nsnc4c3)[C@H]2SC1	x	x	x	i	i	x
O=C(COc1ccccc1)N(Cc1nnc(-c2ccccc2Cl)o1)C1CC1	-4%	1%	3%	i	i	-1%
CCc1ccc(NC(=O)CSc2ccc(-c3sc(-c4ccccc4)nc3C)nn2)cc1	x	x	x	i	i	x
COc1cc(Cl)c(C)cc1Nc1nc2ccccc2n2cnnc12	x	x	x	i	i	x
COC(=O)c1ccc(NC(=O)CN(C)S(=O)(=O)c2ccc3c(c2)CCCC(=O)N3)cc1	x	x	x	i	i	x
Cc1c(N=Cc2cc(Br)cc(Br)c2O)cccc1C(=O)O	13µM*	u	u	u	u	-1%
COc1ccc(OCCN2CCC(C(=O)NC(c3ccc(Cl)cc3)c3cccnc3)CC2)cc1 (stereo not given)	u	21µM*	x	i	i	x
Cc1cc(O)c(C(C)C)cc1N=Cc1ccccc1[N+](=O)[O-]	u	16µM*	u	i	i	u
CC(C)OP(=O)(OC(C)C)/C(C=O)=N\Nc1ccc([N+](=O)[O-])cc1	21µM*	16µM*	0%	u	i	-15%
CSc1ncc2c(n1)-c1ccccc1N(Cc1ccc(Cl)cc1)S2(=O)=O	x	x	x	i	i	x
Nc1ccc(NC(=O)c2cccc(C(=O)Nc3ccc(N)cc3Cl)c2)c(Cl)c1	u	16µM*	u	u	u	u
Cc1cc2c(cc1C)CSC(c1ccccc1OC(=O)C(C)(C)C)SC2	-17%	-21%	12µM*	i	i	7%
Cc1ccc(Cl)cc1-n1ncc2c(NC3CCCCCC3)ncnc21	x	x	x	21µM*	u	x

Compound activity: PubChem, National Center for Advancing Translational Sciences (NCATS)
